This is an account of results in ChEMBL document CHEMBL3433997, “St. Jude Leishmania screening dataset” (2016).

A word on the inhibition: it is the drop in the measured response relative to a control, in per cent.

What all share (type): functional
For experiment [1], the target named is Solute carrier family 2, facilitated glucose transporter member 1 (Homo sapiens) (UniProt P11166). The experiment in a line: ST_JUDE_LEISH: Cytotoxicity at 2uM final concentration against transgenic Leishmania Mexicana promastigotes LmGLUT1 that are glucose transport deficient and complemented with the human glucose transporter GLUT1. Activity is measured by DNA content using SYBR green in vitro.

Experiment [2] concerns the target Hexose transporter 1 (Plasmodium falciparum) (UniProt O97467). The experiment can be described thus: ST_JUDE_LEISH: Cytotoxicity at 2uM final concentration against transgenic Leishmania Mexicana promastigotes LmPfHT that are glucose transport deficient and complemented with the Plasmodium falciparum hexose transporter. Activity is measured by DNA content using SYBR green in vitro.

Experiment [3] deals with Glucose transporter (Leishmania mexicana) (UniProt O61059). The experiment in a line: ST_JUDE_LEISH: Cytotoxicity at 2uM final concentration against transgenic Leishmania Mexicana promastigotes LmGT2 that are glucose transport deficient and complemented with the L. Mexicana glucose transporter 2. Activity is measured by DNA content using SYBR green in vitro.

Chain of Solute carrier family 2, facilitated glucose transporter member 1 (Homo sapiens) (P11166 whole entry): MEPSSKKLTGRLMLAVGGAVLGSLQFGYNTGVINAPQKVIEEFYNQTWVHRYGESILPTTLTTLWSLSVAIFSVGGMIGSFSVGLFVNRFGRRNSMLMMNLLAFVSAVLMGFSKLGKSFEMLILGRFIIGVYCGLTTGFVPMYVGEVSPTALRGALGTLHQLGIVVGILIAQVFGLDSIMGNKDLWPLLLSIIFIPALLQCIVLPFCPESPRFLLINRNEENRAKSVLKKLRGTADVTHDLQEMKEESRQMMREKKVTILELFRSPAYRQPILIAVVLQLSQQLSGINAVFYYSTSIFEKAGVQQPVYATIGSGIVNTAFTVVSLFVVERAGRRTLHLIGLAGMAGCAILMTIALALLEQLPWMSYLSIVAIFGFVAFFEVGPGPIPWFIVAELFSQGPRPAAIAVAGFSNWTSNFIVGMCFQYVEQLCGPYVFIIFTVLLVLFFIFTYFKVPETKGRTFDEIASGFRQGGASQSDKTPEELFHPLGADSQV

Take `CN(C)c1c(CNCCCCCCNCc2ccc3ccccc3c2N(C)C)ccc2ccccc12`: the results for the inhibition in experiment [1], in experiment [2] and in experiment [3] were 8.79%, 8.66% and 7.38%, respectively.

`O=C(Nc1ccc(Cl)cc1)c1ccc(CN2CCCN(Cc3cccc(Cl)c3)CC2)cc1`: the inhibition was -0.65% in experiment [1], -1.08% in experiment [2] and -0.52% in experiment [3].

Consider `COc1cc(-c2nc(-c3ccncc3)c(-c3ccc4c(c3)CCC4=NO)[nH]2)ccc1OCCN1CCCCC1`, for which the values for the inhibition in experiment [1], in experiment [2] and in experiment [3] were -5.14%, 1.57% and 2.76%, respectively.

For the compound `Oc1ccc(Nc2nc(NCc3ccco3)c3ccccc3n2)cc1`, the inhibition in experiment [1] was determined as 25.1%; in experiment [2], 20.8%; in experiment [3], 10.9%.

For `O=C(O)CCCN1CCCC(=C(c2ccccc2)c2ccccc2)C1`, the figures for the inhibition in experiment [1], in experiment [2] and in experiment [3] were 3.04%, 3.64% and 4.81%, respectively.

Take `Cc1cc(-c2ccc3c(c2)CC[C@@H](N[C@@H](C)c2ccccc2)C3)cnc1N`: the inhibition in experiment [1] stood at 4.92%; in experiment [2], 1.71%; in experiment [3], 2.23%.

On to `CCN(CCCN1CCCCC1)c1cc(C)nc(Nc2ccc(C)c(F)c2)n1`, for which the inhibition amounted to 5.07% in experiment [1], 5.06% in experiment [2] and 6.2% in experiment [3].

`N#Cc1ccc2c(c1)CCN(CCC1CCC(NC(=O)/C=C/c3c[nH]c4c(Br)cccc34)CC1)CC2` (centres undefined): the inhibition in experiment [1] is 16.5%; in experiment [2] it was 15.6%; in experiment [3], 6.85%.

Turning to `O=C(CSc1nc(-c2ccccc2Cl)ns1)Nc1cccc(F)c1`, the inhibition in experiment [1] is -0.07%; in experiment [2], -0.93%; in experiment [3], 5.3%.

Consider `COc1ccc(C=NNc2nc3ccccc3[nH]2)cc1O`, for which the inhibition in experiment [1] is -3.31%; in experiment [2], -1.02%; in experiment [3], 1.86%.

Turning to `Cc1n[nH]c2ccc(-c3cc(OC[C@@H](N)Cc4ccccc4)cnc3-c3ccccc3OCc3cccc(F)c3)cc12`, the results for the inhibition in experiment [1], in experiment [2] and in experiment [3] were 9.75%, 1.05% and -0.42%, respectively.

Turning to `O=C(Cc1cccnc1)N(Cc1ccc(-c2ccc(CNCc3cccnc3)cn2)cc1)C1CCN(Cc2ccccc2)CC1`, the inhibition in experiment [1] was -1.34%; in experiment [2], -0.95%; in experiment [3], -1.68%.

As for `CS(=O)(=O)c1cccc(-c2cnc3[nH]cc(-c4ccc(CCC(=O)O)cc4)c3c2)c1`, the inhibition was determined as 0.77% in experiment [1], 1.38% in experiment [2] and 0.31% in experiment [3].

On to `Fc1cccc(Nc2nc(NCc3ccc(Cl)c(Cl)c3)nc(Nc3cccc(F)c3)n2)c1`, for which the inhibition in experiment [1] is 11.7%; in experiment [2] it was 13.6%; in experiment [3] it was 7.17%.

Consider `C=CCN1C(=O)C(C(C)=O)=C(O)C1c1ccccc1` (centres undefined), for which the figures for the inhibition in experiment [1], in experiment [2] and in experiment [3] were -0.92%, -4.02% and 0.66%, respectively.

On to `Cc1ccc(NC(=N)Nc2ncccc2OCc2c(F)cccc2Cl)cc1`, for which the inhibition turned out to be 7.2% in experiment [1], 7.97% in experiment [2] and 5.56% in experiment [3].

For the compound `CS(=O)(=O)CCNCc1cccc(-c2ccc3c(Nc4cc(O)c(Cl)cc4F)ccnc3c2)c1`, the values for the inhibition in experiment [1], in experiment [2] and in experiment [3] were 6.47%, 4.71% and 2.65%, respectively.

As to `Cc1cc(NC(=O)Nc2ccc3sccc3c2)c2ccccc2n1`, the inhibition in experiment [1] was 2.24%; in experiment [2], 2.66%; in experiment [3], 0.53%.

Take `CC(=O)Nc1cccc(Nc2nccc(-c3c(-c4cccc(NC(=O)c5c(F)cccc5F)c4)nn4ncccc34)n2)c1`: the inhibition was found to be 6.99% in experiment [1], 11% in experiment [2] and 1.53% in experiment [3].

With `COc1ccc(Nc2nccc(-c3ccc4c(-c5ccsc5)cnc(N)c4c3)n2)cc1`, the results for the inhibition in experiment [1], in experiment [2] and in experiment [3] were 1.99%, 7.26% and 6.65%, respectively.

On to `Cc1cc(=NN=Cc2ccccc2Cl)c2cccc(C)c2[nH]1`, for which the inhibition in experiment [1] was 3.87%; in experiment [2], 2.32%; in experiment [3], -1.14%.

In the case of `O=C(Nc1cccc(-c2ccc(-c3nc4cc(F)ccc4[nH]3)cc2)c1)c1csnn1`, the values for the inhibition in experiment [1], in experiment [2] and in experiment [3] were 12.4%, 11.9% and 11.1%, respectively.

As to `C=CCN1CCC(N(Cc2cccc(Oc3ccccc3)c2)C(=O)C(c2ccccc2)c2ccccc2)CC1`, the inhibition in experiment [1] was -1.05%; in experiment [2] it was -2.14%; in experiment [3], -2.94%.

In the case of `Cc1cccc2nc(-c3ccc(-c4ccc(NC(=O)C5CCN(C)CC5)cc4)cc3)[nH]c12`, the inhibition in experiment [1] amounted to 3.08%; in experiment [2], 5.28%; in experiment [3], 1.38%.

As for `O=C(/C=C/c1ccc(Cl)c(Cl)c1)NCCCCCN1CCC(NC(=O)Nc2ccc(Cl)c(Cl)c2)CC1`, the inhibition is 1.02% in experiment [1], -0.03% in experiment [2] and 0.09% in experiment [3].

Regarding `FC(F)(F)c1ccc2[nH]c(-c3cccc(-c4cccc(CN5CCN(c6ccncc6)CC5)c4)c3)nc2c1`, the inhibition in experiment [1] came to 1.83%; in experiment [2], 2.18%; in experiment [3], 3.38%.

As to `Cc1c(C(=O)Nc2cc(Sc3ccc(F)cc3)cc([N+](=O)[O-])c2)sc2ncn(Cc3cccc(F)c3)c(=O)c12`, the figures for the inhibition in experiment [1], in experiment [2] and in experiment [3] were 3.77%, -2.45% and 7.11%, respectively.

Consider `Cc1cccc2c(CON3C(N)=NC(N)=NC3(C)C)cccc12`, for which the values for the inhibition in experiment [1], in experiment [2] and in experiment [3] were 0.73%, 1.67% and 1.51%, respectively.

As to `CCN(CCCN1CCCCC1)c1cc(C)nc(Nc2cc(F)cc(F)c2)n1`, the inhibition was found to be 5.16% in experiment [1], 4.98% in experiment [2] and 4.62% in experiment [3].

For `CCCCCCN1CCC(NCc2ccc(OCCN3CCCC3)cc2)CC1`, the inhibition in experiment [1] is -1.34%; in experiment [2], -0.02%; in experiment [3], -0.15%.

As to `O=C(C=Cc1cccc(F)c1)NC1CCC(CCN2CCc3ccc(-c4cnccn4)cc3CC2)CC1` (centres undefined), the inhibition in experiment [1] is 14.4%; in experiment [2], 14.2%; in experiment [3] it was 13.1%.

As to `O=C(NCCCN1CCC(NC(=O)c2ccc(-c3cccnc3)cc2)CC1)c1ccc(Cl)c(Cl)c1`, the inhibition was determined as 2.51% in experiment [1], 1.38% in experiment [2] and 1.63% in experiment [3].

Take `COc1cc2nc(N3CCC(CNC(=O)c4ccc(-c5ccc(C#N)cc5)cc4)CC3)nc(N)c2cc1OC`: the inhibition was determined as 1.64% in experiment [1], 1.87% in experiment [2] and 1.74% in experiment [3].
